Test results: PubChem BioAssay (NCATS)
Inconclusive results are not listed. Where a call stands in place of a potency, no number is given. Unmarked numbers belong to inactive results. Activity calls are given as the source filed them. Calls follow the shape of the dose curve; as a rule, active = well fitted curve in the direction sought with a large enough effect; inconclusive = small, poorly fitted or top-dose-only effect, or another doubt; inactive = no such curve, though single readings can be large; an effect the other way counts as inactive or inconclusive.

How the values were obtained:
[1] = molecular target: Rap guanine nucleotide exchange factor 3 (Homo sapiens) (UniProt O95398); assay: Confirmatory qHTS for antagonist of cAMP-regulated guanine nucleotide exchange factor 3 (EPAC1) (AID 1645880); details: EPAC1 Rap1B-BODIPY-GDP exchange, fluorescence; activity, negative = inhibition: at 115 µM (top of the series); also: nearly all actives have a fitted effect of over 55% in size; also: potency is read from the fitted curve at half-maximal effect
How it was run: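 Nucleotide exchange uses 100 nM EPAC1, 250 nM RAP1B-BODIPY-GDP and 50 uM GDP, with compounds in a concentration-titration series. After 5 min at room temperature, fluorescence (480 nm ex/540 nm em) is read every 5 min for 30 min. Data are normalized to control ATA and DMSO.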

[2] = molecular target: Rap guanine nucleotide exchange factor 3 (Homo sapiens) (UniProt O95398); assay: Confirmatory qHTS for agonist of cAMP-regulated guanine nucleotide exchange factor 3 (EPAC1) (AID 1645881);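 also: EPAC1 catalysed release of BODIPY-GDP from Rap1B seen as fluorescence loss; nearly all actives have a fitted effect of over 75% in size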
[3] = molecular target: Rap guanine nucleotide exchange factor 3 (Homo sapiens) (UniProt O95398); assay: Counterscreen qHTS for antagonist of cAMP-regulated guanine nucleotide exchange factor 3 (EPAC1) (AID 1645888);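 also: fluorescence loss as bound BODIPY-GDP is released from Rap1B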
How it was run: (§1)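 Rap1B-BODIPY-GDP 250 nM + GDP 50 uM; cpds 7-pt, final 9.74 nM–152 uM (activator mode) or from 7.32 nM upwards (inhibitor mode); RT; FI 480/540 nm at 5 and 30 min, then ± cAMP, reread.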

[4] = molecular target: Rap guanine nucleotide exchange factor 3 (Homo sapiens) (UniProt O95398); assay: Counterscreen qHTS for agonist of cAMP-regulated guanine nucleotide exchange factor 3 (EPAC1) (AID 1645889); also: nearly all actives have a fitted effect of over 40% in size
How it was run: as §1

[5] = molecular target: Rap guanine nucleotide exchange factor 4 (Homo sapiens) (UniProt Q8WZA2); assay: Confirmatory qHTS for agonist of cAMP-regulated guanine nucleotide exchange factor 4 (EPAC2) (AID 1645884);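 also: nucleotide exchange releases bodipy-GDP from Rap1 and this lowers its fluorescence; nearly all actives have a fitted effect of over 65% in size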
Rap guanine nucleotide exchange factor 4 (Homo sapiens), sequence (Q8WZA2 whole entry, looked up): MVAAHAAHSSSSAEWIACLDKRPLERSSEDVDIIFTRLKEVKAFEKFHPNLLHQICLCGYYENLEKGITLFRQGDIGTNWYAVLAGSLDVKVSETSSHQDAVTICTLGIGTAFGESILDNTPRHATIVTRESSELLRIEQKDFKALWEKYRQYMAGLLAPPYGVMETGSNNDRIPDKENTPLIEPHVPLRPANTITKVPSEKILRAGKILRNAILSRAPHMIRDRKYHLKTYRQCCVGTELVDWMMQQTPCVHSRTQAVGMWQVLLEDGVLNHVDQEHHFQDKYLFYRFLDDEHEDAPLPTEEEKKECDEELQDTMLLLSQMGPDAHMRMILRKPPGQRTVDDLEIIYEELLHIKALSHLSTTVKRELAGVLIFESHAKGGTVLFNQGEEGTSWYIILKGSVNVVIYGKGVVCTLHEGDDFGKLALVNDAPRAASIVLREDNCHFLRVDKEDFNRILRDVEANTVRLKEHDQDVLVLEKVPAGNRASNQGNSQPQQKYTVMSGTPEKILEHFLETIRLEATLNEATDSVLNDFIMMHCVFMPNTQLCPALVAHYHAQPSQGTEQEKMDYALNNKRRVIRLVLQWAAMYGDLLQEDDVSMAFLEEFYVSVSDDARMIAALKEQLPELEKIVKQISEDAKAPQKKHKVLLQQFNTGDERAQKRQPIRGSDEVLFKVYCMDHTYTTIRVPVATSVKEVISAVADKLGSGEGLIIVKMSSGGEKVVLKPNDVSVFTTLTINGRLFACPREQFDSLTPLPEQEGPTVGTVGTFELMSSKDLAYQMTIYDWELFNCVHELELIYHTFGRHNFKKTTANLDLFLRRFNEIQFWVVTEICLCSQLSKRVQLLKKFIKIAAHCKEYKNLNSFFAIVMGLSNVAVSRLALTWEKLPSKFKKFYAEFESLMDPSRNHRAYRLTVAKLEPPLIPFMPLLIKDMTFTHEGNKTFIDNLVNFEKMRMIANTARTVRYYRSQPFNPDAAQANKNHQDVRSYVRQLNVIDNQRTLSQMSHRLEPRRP

Rap guanine nucleotide exchange factor 3 (Homo sapiens), sequence (O95398 whole entry, looked up): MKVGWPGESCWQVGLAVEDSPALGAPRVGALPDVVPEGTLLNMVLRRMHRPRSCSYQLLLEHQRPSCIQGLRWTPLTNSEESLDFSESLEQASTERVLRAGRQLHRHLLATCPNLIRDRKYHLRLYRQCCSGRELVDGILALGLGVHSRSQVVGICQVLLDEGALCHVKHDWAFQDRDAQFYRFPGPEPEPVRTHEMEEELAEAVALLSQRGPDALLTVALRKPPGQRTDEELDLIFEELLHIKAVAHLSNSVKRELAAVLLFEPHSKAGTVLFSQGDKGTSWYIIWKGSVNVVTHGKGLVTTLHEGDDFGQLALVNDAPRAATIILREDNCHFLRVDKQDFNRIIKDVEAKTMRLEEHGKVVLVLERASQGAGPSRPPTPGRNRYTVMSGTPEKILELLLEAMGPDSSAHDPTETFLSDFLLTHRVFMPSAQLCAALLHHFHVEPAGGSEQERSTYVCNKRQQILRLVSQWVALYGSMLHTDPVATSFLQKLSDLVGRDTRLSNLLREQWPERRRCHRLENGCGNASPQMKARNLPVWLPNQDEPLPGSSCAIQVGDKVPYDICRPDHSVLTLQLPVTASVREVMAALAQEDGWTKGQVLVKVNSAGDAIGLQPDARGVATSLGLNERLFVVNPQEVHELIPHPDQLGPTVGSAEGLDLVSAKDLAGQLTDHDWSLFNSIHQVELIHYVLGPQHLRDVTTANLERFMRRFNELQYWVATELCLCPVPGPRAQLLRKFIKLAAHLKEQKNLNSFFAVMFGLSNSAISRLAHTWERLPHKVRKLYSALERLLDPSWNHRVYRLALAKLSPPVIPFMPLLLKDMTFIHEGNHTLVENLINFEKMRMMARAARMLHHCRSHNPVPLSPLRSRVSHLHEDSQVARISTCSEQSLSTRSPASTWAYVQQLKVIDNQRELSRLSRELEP

## CNc1snc(C)c1C(=O)OCC(=O)Nc1ccc(C)cc1F
[1]
  Potency: inactive
[2]
  Potency: inactive
[3]
  Potency: inactive
[4]
  Potency: inactive

## COc1ccc(N2C(=O)[C@H]3CCC=C[C@H]3[C@@H]2c2ccccc2Br)cc1
[1]
  Potency: inactive
[2]
  Potency: inactive
[4]
  Potency: inactive

## CCOC(=O)C1Oc2ccccc2C(c2ccc(C)cc2)=C1C(=O)OC (configuration not stated)
[1]
  Potency: inactive
[2]
  Potency: inactive
[4]
  Potency: inactive

## CCCC[C@@H]1C=C(C(=O)O)[C@H](c2ccc(Cl)c(Cl)c2)N1S(=O)(=O)c1ccc(C)cc1
[1]
  Potency: 84.9 µM (active)
[2]
  Potency: inactive
[3]
  Potency: inactive
[4]
  Potency: inactive

## CC(=O)O[C@H]1c2ccccc2-c2ccccc2[C@@H]1OC(C)=O
[1]
  Potency: inactive
[2]
  Potency: inactive
[3]
  activity change, negative = inhibition: -14.6% [at 30.8 µM]
[4]
  activation: 8.91% [at 30.8 µM]

## Cc1ccc(S(=O)(=O)N2[C@@H](c3ccc(C(C)(C)C)cc3)C(C(=O)O)=CC[C@H]2c2ccc(Cl)cc2)cc1
[1]
  Potency: 33.8 µM (active)
[2]
  Potency: inactive
[4]
  Potency: inactive

## C=CCOc1ccc(/C=N/NC(C)=O)cc1OCC
[1]
  Potency: inactive
[2]
  Potency: inactive
[3]
  Potency: inactive
[4]
  Potency: inactive

## CCCC(CNC(C)=O)(C1=CCCCC1)c1ccccc1 (configuration not stated)
[1]
  Potency: inactive
[2]
  Potency: inactive
[3]
  activity change, negative = inhibition: 1.17% [at 30.8 µM]
[4]
  activation: 15.1% [at 30.8 µM]

## Fc1cc(F)cc(-c2c(-c3ccccc3)ncc3ccc(F)cc23)c1
[1]
  Potency: inactive
[2]
  Potency: inactive
[4]
  Potency: inactive

## COc1ccccc1-c1oc2ccccc2c1-c1ccc2c(c1)OCO2
[1]
  Potency: inactive
[2]
  Potency: inactive
[4]
  Potency: inactive

## O=C(CSc1nc2ccccc2o1)NCc1ccc2c(c1)OCO2
[1]
  Potency: inactive
[5]
  Potency: inactive
